# Results published in PubChem BioAssay AID1159580 (chemical genetic matrix, 2015).
# Screen size: about 5,500 compounds; about 2,000 (36%) were called active. Inconclusive results (about 18%) are left out. Some of the results follow. A number with no mark means an inactive call. No stated cut-off is given here; in the data, active means normalized growth mostly below about 0.91 (no sharp cut-off); inconclusive means no clear call, values can overlap the other calls; inactive means mostly above about 0.92.
# Assay: chemical genetic growth profiling, strain panel (AID 1159580);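 further: tested at 20 µM; growth read once vehicle control cultures reached saturation at 30 °C; 1 = growth at the plate median or of vehicle wells; lower values mean less growth of the strain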
# Settings: growth OD
# [1] = S. cerevisiae deletion strains, locus YAL013W, strain DEP1, active compounds read low
# [2] = S. cerevisiae deletion strains, locus YBR229C, strain ROT2, active compounds read low
# [3] = S. cerevisiae deletion strains, locus YDL101C, strain DUN1, active compounds read low
# [4] = S. cerevisiae deletion strains, locus YDL134C, strain PPH21, active compounds read low
# [5] = S. cerevisiae deletion strains, locus YDR150W, strain NUM1, active compounds read low
# [6] = S. cerevisiae deletion strains, locus YEL061C, strain CIN8, active compounds read low
# [7] = S. cerevisiae deletion strains, locus YGR078C, strain PAC10, active compounds read low
# [8] = S. cerevisiae deletion strains, locus YHR030C, strain SLT2, active compounds read low
# [9] = S. cerevisiae deletion strains, locus YHR087W, strain rtc3, active compounds read low
# [10] = S. cerevisiae deletion strains, locus YJR043C, strain POL32, active compounds read low
# [11] = S. cerevisiae deletion strains, locus YJR075W, strain HOC1, active compounds read low
# [12] = S. cerevisiae deletion strains, locus YKL190W, strain CNB1, active compounds read low
# [13] = S. cerevisiae deletion strains, locus YLR039C, strain RIC1, active compounds read low
# [14] = S. cerevisiae deletion strains, locus YLR058C, strain SHM2 (second series), active compounds read low
# [15] = S. cerevisiae deletion strains, locus YLR085C, strain ARP6, active compounds read low
# [16] = S. cerevisiae deletion strains, locus YLR262C, strain YPT6, active compounds read low
# [17] = S. cerevisiae deletion strains, locus YML094W, strain GIM5, active compounds read low
# [18] = S. cerevisiae deletion strains, locus YMR219W, strain ESC1, active compounds read low
# [19] = S. cerevisiae deletion strains, locus YMR263W, strain SAP30, active compounds read low
# [20] = S. cerevisiae deletion strains, locus YNL153C, strain GIM3, active compounds read low
# [21] = S. cerevisiae deletion strains, locus YNL298W, strain CLA4 (second series), active compounds read low
# [22] = S. cerevisiae deletion strains, locus YNL322C, strain KRE1, active compounds read low
# [23] = S. cerevisiae deletion strains, locus YNR030W, strain Alg12, active compounds read low
# [24] = S. cerevisiae deletion strains, locus YPL055C, strain LGE1, active compounds read low
# [25] = S. cerevisiae deletion strains, locus YPL241C, strain CIN2, active compounds read low
# [26] = S. cerevisiae deletion strains, locus YPR135W, strain CTF4, active compounds read low
# [27] = S. cerevisiae strains, strain wild type, active compounds read low
smiles,measurement,setting,value
O=C(O)CSC1CCS(=O)(=O)C1 (stereo not given),normalized growth,[1],1.02
same,normalized growth,[2],0.998
same,normalized growth,"S. cerevisiae deletion strains, locus YCL061C, strain MRC1, active compounds read low",1.02
same,normalized growth,[3],1.02
same,normalized growth,[4],1.02
same,normalized growth,[5],0.956
same,normalized growth,[6],1.04
same,normalized growth,[7],1.01
same,normalized growth,[8],1.05
same,normalized growth,[9],1.01
same,normalized growth,[10],1
same,normalized growth,[11],1.06
same,normalized growth,[12],1.01
same,normalized growth,[13],1.06
same,normalized growth,[14],1.01
same,normalized growth,[15],1
same,normalized growth,[16],1.06
same,normalized growth,[17],1.03
same,normalized growth,[18],1
same,normalized growth,[19],1
same,normalized growth,[20],0.997
same,normalized growth,[21],1.01
same,normalized growth,[22],1.03
same,normalized growth,[23],1
same,normalized growth,[24],0.906
same,normalized growth,[25],1.01
same,normalized growth,[26],1.02
same,normalized growth,[27],1.01
Cn1c(CSc2ccccc2)n[nH]c1=S,normalized growth,[1],0.997
same,normalized growth,[2],0.99
same,normalized growth,[3],0.994
same,normalized growth,[4],1.01
same,normalized growth,[5],0.949
same,normalized growth,[6],1.02
same,normalized growth,[7],0.977
same,normalized growth,[8],1.01
same,normalized growth,[9],0.982
same,normalized growth,[10],0.978
same,normalized growth,[11],0.987
same,normalized growth,[13],1.05
same,normalized growth,[14],0.998
same,normalized growth,[15],1.09
same,normalized growth,[16],1.04
same,normalized growth,[17],1.01
same,normalized growth,[18],0.992
same,normalized growth,[19],0.963
same,normalized growth,"S. cerevisiae deletion strains, locus YMR307W, strain GAS1, active compounds read low",1.2
same,normalized growth,[20],0.981
same,normalized growth,[21],1.03
same,normalized growth,[22],1.01
same,normalized growth,[23],1.02
same,normalized growth,[24],0.965
same,normalized growth,[25],1.02
same,normalized growth,[26],1.04
same,normalized growth,[27],1.01
N=C(N)c1ccccc1,normalized growth,[1],1.01
same,normalized growth,"S. cerevisiae deletion strains, locus YAL040C, strain CLN3, active compounds read low",0.991
same,normalized growth,"S. cerevisiae deletion strains, locus YCL061C, strain MRC1 (second series), active compounds read low",1.01
same,normalized growth,[5],1
same,normalized growth,"S. cerevisiae deletion strains, locus YDR363W, strain ESC2, active compounds read low",1.01
same,normalized growth,"S. cerevisiae deletion strains, locus YER002W, strain NOP16, active compounds read low",1.02
same,normalized growth,[20],1.07
same,normalized growth,"S. cerevisiae deletion strains, locus YNL175C, strain NOP13, active compounds read low",0.999
same,normalized growth,"S. cerevisiae deletion strains, locus YNL197C, strain WHI3, active compounds read low",1.03
same,normalized growth,"S. cerevisiae deletion strains, locus YNL224C, strain SQS1, active compounds read low",1.01
same,normalized growth,[22],1.02
same,normalized growth,"S. cerevisiae deletion strains, locus YOR083W, strain WHI5 (second series), active compounds read low",1.06
NC(=S)CSc1ccccc1,normalized growth,[1],0.937
same,normalized growth,[2],0.969
same,normalized growth,[3],1.01
same,normalized growth,[5],0.921
same,normalized growth,[6],0.87 (active)
same,normalized growth,[7],0.99
same,normalized growth,"S. cerevisiae deletion strains, locus YGR229C, strain SMI1, active compounds read low",0.991
same,normalized growth,[8],0.62 (active)
same,normalized growth,[9],1.03
same,normalized growth,"S. cerevisiae deletion strains, locus YJL187C, strain SWE1, active compounds read low",0.969
same,normalized growth,[10],0.924
same,normalized growth,[11],1.04
same,normalized growth,[12],0.864 (active)
same,normalized growth,[13],0.883
same,normalized growth,[14],1
same,normalized growth,[15],0.591 (active)
same,normalized growth,[16],0.919
same,normalized growth,[17],0.892
same,normalized growth,[18],0.999
same,normalized growth,[20],0.981
same,normalized growth,[21],0.711 (active)
same,normalized growth,[22],1.04
same,normalized growth,[23],0.681 (active)
same,normalized growth,"S. cerevisiae deletion strains, locus YOL006C, strain TOP1, active compounds read low",0.31 (active)
same,normalized growth,[24],0.855
same,normalized growth,[25],0.832 (active)
same,normalized growth,[26],0.679
same,normalized growth,[27],0.888 (active)
